# Inconclusive results are not listed. Where a call stands in place of a potency, no number is given. Activity calls are given as the source filed them. Unless noted, calls follow the shape of the dose curve; as a rule, active = well fitted curve in the direction sought with a large enough effect in the repeat runs; inconclusive = weak or mixed curves; inactive = no such curve, though single readings can be large; an effect the other way counts as inactive or inconclusive.
# Legend:
# [1] = qHTS assay to identify small molecule agonists of the peroxisome proliferator-activated receptor delta (PPARd) signaling pathway - cell viability counter screen (AID 743211); also: nearly all actives have a fitted effect of over 55% in size
# Outline: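 HEK293H PPARd-bla, 3000 cells/well; 5 h preincubation 37C/5% CO2; cpd in DMSO, 17 h 37C; B/G FRET substrate 2 h RT; CellTiter-Glo 30 min RT, luminescence.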
# [2] = target: Bile acid receptor (Homo sapiens) (UniProt Q96RI1); assay: qHTS assay to identify small molecule antagonists of the farnesoid-X-receptor (FXR) signaling pathway (AID 743217; active = well fitted inhibition curve with a large enough effect in the signal ratio in the repeat runs, not every such curve was filed as active; the % refers to the signal ratio)
# Chain of Bile acid receptor (Homo sapiens) (Q96RI1 whole entry, looked up): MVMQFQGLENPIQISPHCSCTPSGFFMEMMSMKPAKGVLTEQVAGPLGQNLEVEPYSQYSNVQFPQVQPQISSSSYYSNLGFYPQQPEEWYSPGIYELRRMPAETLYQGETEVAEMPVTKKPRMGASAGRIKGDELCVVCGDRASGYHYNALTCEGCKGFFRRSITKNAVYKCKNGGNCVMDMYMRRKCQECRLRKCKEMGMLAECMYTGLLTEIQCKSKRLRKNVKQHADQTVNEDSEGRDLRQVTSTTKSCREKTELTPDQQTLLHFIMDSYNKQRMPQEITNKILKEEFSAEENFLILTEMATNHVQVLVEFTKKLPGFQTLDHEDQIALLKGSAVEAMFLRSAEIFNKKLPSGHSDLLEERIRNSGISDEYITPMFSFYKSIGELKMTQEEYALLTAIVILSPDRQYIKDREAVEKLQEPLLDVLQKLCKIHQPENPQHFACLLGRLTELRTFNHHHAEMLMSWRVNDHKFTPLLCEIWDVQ
# Outline: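 Antagonist mode: chenodeoxycholic acid at 50 uM final stimulates a UAS-driven beta-lactamase reporter in HEK 293T FXR-bla cells during 16 h, 37C compound exposure. Read-out is FRET substrate fluorescence after 2 h at room temperature.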
# [3] = qHTS assay to identify small molecule agonists of the farnesoid-X-receptor (FXR) signaling pathway - cell viability counter screen (AID 743218); also: nearly all actives have a fitted effect of over 45% in size
# Outline: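 Viability counter screen in the same wells: CellTiter-Glo luminescence, 30 min room-temperature incubation, measured after the beta-lactamase read. Cells were GeneBLAzer FXR-UAS-bla HEK 293T, compound-treated 16 h at 37C.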
# [4] = target: Bile acid receptor (Homo sapiens) (UniProt Q96RI1); assay: qHTS assay to identify small molecule agonists of the farnesoid-X-receptor (FXR) signaling pathway (AID 743220; active = well fitted activation curve with a large enough effect in the signal ratio in the repeat runs, not every such curve was filed as active; the % refers to the signal ratio)
# Outline: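 FXR-UAS-bla HEK 293T cells carrying a UAS-driven beta-lactamase reporter were plated for 5 h at 37C/5% CO2, then exposed to DMSO-dissolved Tox21 10K compounds for 16 h at 37C. A LiveBLAzer B/G FRET substrate was loaded for 2 h at room temperature before fluorescence reading.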
# [5] = qHTS assay to identify small molecule antagonists of the farnesoid-X-receptor (FXR) signaling pathway - cell viability counter screen (AID 743221; active = well fitted cell-killing curve with a large enough effect in the repeat runs, not every such curve was filed as active; also: nearly all actives have a fitted effect of over 50% in size)
# Outline: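 Luminescence from CellTiter-Glo measures cytotoxicity in GeneBLAzer FXR-UAS-bla HEK 293T cells. Cells were exposed to compounds with 50 uM chenodeoxycholic acid (final) for 16 h at 37 C, in wells also used for the reporter readout.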
# [6] = target: Peroxisome proliferator-activated receptor delta (Homo sapiens) (UniProt Q03181); assay: qHTS assay to identify small molecule agonists of the peroxisome proliferator-activated receptor delta (PPARd) signaling pathway (AID 743212; calls by dose curve;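 also: HEK293H cells with PPARd UAS beta-lactamase reporter GeneBLAzer system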)
# Chain of Peroxisome proliferator-activated receptor delta (Homo sapiens) (Q03181 whole entry, looked up): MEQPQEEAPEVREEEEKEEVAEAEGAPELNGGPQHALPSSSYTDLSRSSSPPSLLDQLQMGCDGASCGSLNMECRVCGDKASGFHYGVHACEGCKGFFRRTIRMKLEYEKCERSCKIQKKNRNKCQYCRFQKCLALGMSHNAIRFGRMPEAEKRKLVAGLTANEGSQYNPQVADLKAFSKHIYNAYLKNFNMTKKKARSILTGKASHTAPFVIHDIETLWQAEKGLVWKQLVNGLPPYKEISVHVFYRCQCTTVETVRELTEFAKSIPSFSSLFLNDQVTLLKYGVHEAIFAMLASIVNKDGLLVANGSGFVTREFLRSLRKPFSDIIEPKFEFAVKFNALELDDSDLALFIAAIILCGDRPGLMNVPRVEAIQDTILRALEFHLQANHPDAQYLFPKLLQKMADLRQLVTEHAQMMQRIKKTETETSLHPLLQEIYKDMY
# Outline: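 Steps: seed PPARd-bla HEK293H cells; incubate 5 h, 37 C, 5% CO2; add compounds in DMSO; incubate, 37 C; add LiveBLAzer B/G FRET substrate; hold 2 h at room temperature; measure fluorescence.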
# [7] = qHTS assay to identify small molecule antagonists of the peroxisome proliferator-activated receptor delta (PPARd) signaling pathway - cell viability counter screen (AID 743213); also: nearly all actives have a fitted effect of over 50% in size; also: potency is read from the fitted curve at half-maximal effect
# Outline: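 Cytotoxicity counter screen: CellTiter-Glo luminescence read 30 min after addition, in the same wells as the reporter assay. There, PPARd UAS-bla HEK293H cells (3000/well) were treated 17 h at 37 C with compound and 300 nM L165041.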
# [8] = target: Peroxisome proliferator-activated receptor delta (Homo sapiens) (UniProt Q03181); assay: qHTS assay to identify small molecule antagonists of the peroxisome proliferator-activated receptor delta (PPARd) signaling pathway (AID 743215; active = well fitted inhibition curve with a large enough effect in the signal ratio in the repeat runs, not every such curve was filed as active; the % refers to the signal ratio;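 also: cells stimulated with agonist L165041 at 300 nM final during compound exposure; series mostly up to about 62 µM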)
# Outline: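 Agonist L165041 (300 nM final) added with compound to PPARd-bla HEK293H UAS-bla reporter cells; 17 h incubation at 37 C. Read-out: LiveBLAzer FRET substrate, 2 h at room temperature, fluorescence intensity.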
# [9] = target: Vitamin D3 receptor (Homo sapiens) (UniProt P11473); assay: qHTS assay to identify small molecule agonists of the vitamin D receptor (VDR) signaling pathway (AID 743222; calls by dose curve)
# Chain of Vitamin D3 receptor (Homo sapiens) (P11473 whole entry, looked up): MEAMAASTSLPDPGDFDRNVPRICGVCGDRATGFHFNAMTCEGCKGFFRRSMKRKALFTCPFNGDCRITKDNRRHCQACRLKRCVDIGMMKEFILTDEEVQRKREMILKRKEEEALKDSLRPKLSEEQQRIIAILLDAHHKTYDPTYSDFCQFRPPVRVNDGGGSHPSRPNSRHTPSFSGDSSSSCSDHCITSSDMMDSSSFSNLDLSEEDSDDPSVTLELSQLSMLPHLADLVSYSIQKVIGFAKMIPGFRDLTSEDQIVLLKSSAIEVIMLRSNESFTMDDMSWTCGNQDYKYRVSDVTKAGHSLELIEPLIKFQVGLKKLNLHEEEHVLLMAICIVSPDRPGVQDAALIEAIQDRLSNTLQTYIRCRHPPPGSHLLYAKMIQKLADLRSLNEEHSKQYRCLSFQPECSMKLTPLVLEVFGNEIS
# Outline: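 Agonist mode, beta-lactamase reporter: fluorescence from LiveBLAzer B/G FRET substrate (2 h, room temperature) read after 16 h compound treatment at 37 C of VDR-bla cells, which were pre-incubated 4 h after seeding.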
# [10] = target: Vitamin D3 receptor (Homo sapiens) (UniProt P11473); assay: qHTS assay to identify small molecule antagonists of the vitamin D receptor (VDR) signaling pathway (AID 743223; active = well fitted inhibition curve with a large enough effect in the signal ratio in the repeat runs, not every such curve was filed as active; the % refers to the signal ratio)
# Outline: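 Antagonist mode uses 1alpha,25-dihydroxyvitamin D3 at 3 nM final as stimulus. VDR-bla cells receive compounds in DMSO, incubate 16 h at 37C, then a beta-lactamase FRET substrate for 2 h at room temperature before fluorescence measurement.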
SMILES,Potency [1],outcome [2],Potency [3],outcome [4],Potency [5],Potency [6],Potency [7],outcome [8],outcome [9],outcome [10]
COc1ccc(C(=O)Nc2ccccc2)cc1[N+](=O)[O-],inactive,inactive,inactive,inactive,inactive,,,,,
S=c1[nH][nH]c(=S)s1,,,inactive,,inactive,inactive,inactive,inactive,inactive,
O=C(O)c1cc(C(=O)O)c(C(=O)O)cc1C(=O)O,inactive,inactive,,inactive,inactive,,,,inactive,inactive
CC(C)C/C=C(\C=O)c1ccccc1,,,inactive,inactive,,inactive,inactive,inactive,inactive,inactive
CCOc1ccccc1O,,inactive,inactive,inactive,inactive,inactive,inactive,,inactive,
CNc1ccccc1,,,inactive,,inactive,inactive,inactive,inactive,inactive,
O=c1c2ccccc2oc2ccccc12,inactive,,,,inactive,,,,inactive,
O=C(O)CNc1ccccc1,inactive,,inactive,inactive,inactive,,,,inactive,inactive
CCOC(C)OCC,inactive,,inactive,,,,inactive,,inactive,inactive
C[C@H](N)C(=O)N[C@@H](C)C(=O)NC1[C@H]2CN(c3nc4c(cc3F)c(=O)c(C(=O)O)cn4-c3ccc(F)cc3F)C[C@@H]12 (stereo partly specified),inactive,,inactive,,inactive,,,,inactive,inactive
CS(C)=O,,inactive,inactive,inactive,inactive,inactive,inactive,inactive,inactive,
C=CC(C)(O)CC/C=C(/C)CCC=C(C)C (stereo unspecified),,inactive,,inactive,inactive,inactive,inactive,inactive,,
O=C(O)c1cccc(C(=O)O)c1C(=O)O,inactive,,inactive,,inactive,,,,inactive,
CCN(CCCCOC(=O)c1ccc(OC)c(OC)c1)C(C)Cc1ccc(OC)cc1 (stereo unspecified),inactive,,,,inactive,,,,,inactive
O=C(O)c1cccnc1Nc1cccc(C(F)(F)F)c1,inactive,inactive,inactive,inactive,,,,,inactive,
CCCCCCCCNC,,inactive,inactive,inactive,,inactive,inactive,inactive,inactive,inactive
CC(=O)Nc1ccn(C2COC(COC(=O)c3ccccc3)O2)c(=O)n1 (stereo unspecified),inactive,,,,inactive,,inactive,,inactive,
Cc1c(N=C=O)cccc1N=C=O,inactive,,inactive,,inactive,,inactive,,inactive,inactive

SMILES,Potency [1],outcome [2],Potency [3],outcome [4],Potency [5],Potency [6],Potency [7],outcome [8],outcome [9],outcome [10]
CO[C@@H]1[C@@H](O[C@@H]2O[C@H](C)[C@@H](O[C@H]3C[C@@](C)(O)[C@@H](O)[C@H](C)O3)[C@H](N(C)C)[C@H]2O)[C@@H](CC=O)C[C@@H](C)[C@@H](O[C@@H]2CC[C@H](N(C)C)[C@@H](C)O2)/C=C/C=C/C[C@@H](C)OC(=O)C[C@H]1OC(C)=O,inactive,,,,inactive,,,,inactive,
Cc1cccc(C)c1NC(=O)CN1CCCC1,inactive,,inactive,,,,inactive,,inactive,
CCc1ccc(C(=O)C(C)CN2CCCCC2)cc1 (stereo unspecified),inactive,,,,,,inactive,,inactive,
Cc1cc(N)n(-c2ccccc2)n1,,,inactive,,inactive,inactive,inactive,inactive,inactive,
O=C(N[C@@H](Cc1ccccc1)[C@@H](O)C(=O)N1C[C@@H](O)[C@@H](O)C1)c1cc2cc(Cl)ccc2[nH]1,inactive,,inactive,,inactive,,,,inactive,inactive
C[C@]12CCC(=O)C=C1[C@@H]1C[C@@H]1[C@H]1[C@@H]3[C@@H]4C[C@@H]4[C@@]4(CCC(=O)O4)[C@@]3(C)CC[C@@H]12,inactive,,inactive,,,,inactive,,,inactive
CCC[Si](OC)(OC)OC,inactive,inactive,inactive,inactive,inactive,,,,inactive,inactive
C=CC(=O)OCCCCCCCCCC,inactive,,inactive,,,,inactive,,inactive,inactive
O=C(Cl)c1cc(Cl)cc(Cl)c1,inactive,,inactive,,inactive,,inactive,,inactive,inactive
Clc1cc(Cl)c2c(c1)N=C1CCCCCN1C2,inactive,inactive,inactive,inactive,inactive,,,,inactive,
CC(C)Oc1ccccc1O,,,inactive,,inactive,inactive,inactive,inactive,,
CCCCCCCCOCCCN,,,,,inactive,inactive,24.5 µM (active),inactive,inactive,
[O-][n+]1ccc(Cl)cc1,,inactive,inactive,inactive,inactive,inactive,inactive,inactive,inactive,inactive
CCCN(C1CCN(C(=O)C2CCNCC2)CC1)[C@@H]1CCc2ccc(OC)cc2C1,,,,,inactive,inactive,inactive,inactive,inactive,inactive
CCCCCCCCCCCCSCCOCCO,inactive,inactive,inactive,inactive,inactive,,,,,
CC(C)CC(C)(C)C,,,inactive,,inactive,inactive,inactive,inactive,inactive,inactive
OCC(O)c1ccccc1 (stereo unspecified),,,inactive,,,inactive,inactive,inactive,inactive,

# From PubChem BioAssay (Tox21)
